Measurements: PubChem BioAssay (NCI)
This is part of a sample that, as a whole, favours compounds with a hit. Of some 83,000 tested, about 20% had one in any assay.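 48-hour exposure, single concentration, 96-well plates; percent growth endpoint where 0 means no net growth. Active: below 10.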 A number with no mark means an inactive call. The source made the active and inactive calls.

What was measured:
Test in all cases: NCI-60 one-dose screen, 48 h (100 = growth as untreated, 0 = no growth, -100 = all killed)
Conditions in all cases: 10 µM unless noted
DU-145 prostate = system: DU-145 prostate
K-562 leukemia = system: K-562 leukemia
MALME-3M melanoma = system: MALME-3M melanoma
MDA-MB-231 breast = system: MDA-MB-231 breast
RXF 393 renal = system: RXF 393 renal
SF-268 CNS = system: SF-268 CNS
SF-295 CNS = system: SF-295 CNS
SF-539 CNS = system: SF-539 CNS
UACC-257 melanoma = system: UACC-257 melanoma
M14 melanoma = system: M14 melanoma

SMILES	growth (DU-145 prostate)	growth (K-562 leukemia)	growth (MALME-3M melanoma)	growth (MDA-MB-231 breast)	growth (RXF 393 renal)	growth (SF-268 CNS)	growth (SF-295 CNS)	growth (SF-539 CNS)	growth (UACC-257 melanoma)	growth (M14 melanoma)
Cc1ccc(S(=O)(=O)c2nc(-c3ccc(F)cc3)oc2S(C)(=O)=O)cc1	77%	1.76% (active)	-45.6% (active)	65%	40.3%	95.1%	95.4%	58.1%	90.3%	64%
O=C(CSc1nc2ccccc2c(=O)n1CCc1ccccc1)Nc1ccc(S(=O)(=O)Nc2ccc(Cl)nn2)cc1	105%	87.2%	96.5%	94.7%	86.5%	96.7%	95.3%	92.3%	99.3%	96.2%
Cc1ccc(CSC2=C(Cl)CN(c3ccc(Cl)cc3)C2=O)cc1	108%	100%	96.9%	107%	111%	108%	101%	103%	107%	107%
CC[C@]12C=CCN3CC[C@@]4(c5ccc(OC)cc5N(C)[C@H]4[C@@](O)(C(=O)OC)[C@@H]1OC(=O)CCN1CCc4ccccc4C1)[C@@H]32	106%	75.4%	89.2%	84.9%	-95.9% (active)	85.2%	104%	95.9%	100%	98.2%
O=C(/C=C/c1ccc(Cl)c(Cl)c1)Nc1ncc(Cc2ccc(Cl)c(Cl)c2)s1	49.5%	15.3%	79.8%	97.1%	104%	61.4%	7.58% (active)	60.5%	40.9%	-27.4% (active)
OCC(Nc1ncnc2ccc(-c3cnc4cnccn34)cc12)c1ccccc1 (stereo not given)	47.4%	60.2%	81.5%	83.2%	65.4%	75.9%	64.7%	79%	80.7%	93.3%
O=S(=O)(NCCCNc1nccc(-c2[nH]c(-c3ccccc3)nc2-c2ccc(F)c(O)c2)n1)c1ccc(C(F)(F)F)cc1	79.9%	9.88% (active)	-5.99% (active)	67.1%	24.5%	54%	31.3%	31.1%	24.6%	3.88% (active)
CN1CCN(Cc2ccc(NC(=O)c3cncc(C#Cc4cnc5ccc(OCC6COC6)nn45)c3)cc2C(F)(F)F)CC1	-83.1% (active)	0.233% (active)	-88.2% (active)	-63% (active)	-78.5% (active)	-70.2% (active)	-93.7% (active)	-88.2% (active)	-51.6% (active)	-86.8% (active)
CC(Nc1ncnc2ccc(-c3cnc4cnccn34)cc12)c1ccccc1 (stereo not given)	37.4%	48.3%	58%	64.3%	46.6%	67.7%	50.5%	66%	75.4%	77.8%
CN1CCN(CC#CCn2c3c(c4ccccc42)C[C@]2(C)[C@H]4CC=C5[C@@H]6CC(C)(C)CC[C@]6(C(=O)N6CCOCC6)CC[C@@]5(C)[C@]4(C)CC[C@H]2C3(C)C)CC1	64.8%	-23% (active)	83.3%	43.1%	68.4%	83.5%	99.3%	73.9%	102%	87.7%
O=C(/C=C/Nc1ccc(S(=O)(=O)Nc2ncccn2)cc1)c1ccc(N=Cc2c(O)[nH]c3ccccc23)cc1	116%	97.1%	127%	99.9%	113%	112%	105%	102%	101%	109%
Cn1cc(-c2nn3cc(-c4ccncc4)nc3s2)c2cc(Br)ccc21	75.1%	4.34% (active)	56.8%	78.5%	65.4%	68.8%	38.5%	80.4%	98.3%	52%
Cc1ccc(NC2=C(Cl)C(=O)c3nc(C)ccc3C2=O)c(C)c1	-1.93% (active)	2.95% (active)	13.9%	11.9%	31.1%	24.8%	-29.9% (active)	-61.9% (active)	-80.6% (active)	-58.3% (active)
CC(=O)c1cc(C(=O)N2c3ccccc3Sc3ccccc32)n2c1ccc1ccccc12	75%	23.6%	62%	97.4%	66.9%	67.5%	41%	69.1%	51.8%	40.8%
CNC(=O)c1cc(-c2ccc(NC(=S)Nc3cccc(C(F)(F)F)c3)cc2)nc2cccnc12	103%	90.8%	112%	96.5%	107%	106%	93.3%	100%	104%	99.3%
O=C(CSc1nc2ccccc2c(=O)n1-c1ccc(S(=O)(=O)Nc2ccc(Cl)nn2)cc1)Nc1ccc(S(=O)(=O)Nc2ccc(Cl)nn2)cc1	107%	88.1%	102%	102%	102%	101%	102%	103%	101%	111%
Oc1[nH]c2ccc(Cl)cc2c1N=Nc1nc(N=Nc2c(O)[nH]c3ccc(Cl)cc23)nc(N2CCCCC2)n1	68%	39.3%	58.8%	64.5%	86.8%	54.5%	24.3%	79.5%	105%	81.1%
CNCCN(C)c1ccc(Nc2cc(NC3CC3)n3ncc(C#N)c3n2)cc1NC(C)=O	17.5%	10.7%	-5.08% (active)	-6.44% (active)	-24.5% (active)	7.24% (active)	12%	6.65% (active)	8.4% (active)	-20.6% (active)
N#Cc1cnc2ccc(-c3cnc4n[nH]nc4c3)cc2c1N1CCc2cc(F)c(Cl)cc21	14.6%	28.1%	1.37% (active)	21.2%	-22.2% (active)	16.7%	2.19% (active)	2.37% (active)	23.9%	21.2%
Nc1ncc(-c2ccc3ncnc(NCc4ccccc4)c3c2)cn1	23.7%	67.6%	38%	39.8%	8.82% (active)	44.8%	47.4%	44.3%	85.1%	65.6%
O=C(CCCCCCNC(=O)C(O)(O)C(F)(F)F)Nc1nc2ccccc2s1	6.73% (active)	11.2%	14.4%	23.5%	-47.3% (active)	8.81% (active)	-36.5% (active)	10.5%	8.93% (active)	14.5%
CC(=O)N(O)CCCCCNC(=O)CCC(=O)N(O)CCCCCNC(=O)CCC(=O)N(O)CCCCCN(CCCCCCCCCC[P+](c1ccccc1)(c1ccccc1)c1ccccc1)CCCCCCCCCC[P+](c1ccccc1)(c1ccccc1)c1ccccc1	14.9%	9.98% (active)	-17.4% (active)	16.4%	-9.88% (active)	16.2%	12.7%	-8.94% (active)	-10.9% (active)	11%
COC(=O)c1cccc(NC2=CC(=O)C(C)=C(C)C2=O)c1	108%	69.3%	97.9%	76.4%	94.2%	97.3%	115%	97.2%	86.9%	108%
CNC(=O)c1cc(Oc2ccc3c(c2)sc2nc(-c4ccc(N(C)C)cc4)cn23)ccn1	20.2%	11.8%	57.5%	15.9%	13.9%	45.7%	8.54% (active)	-14% (active)	78.8%	19.1%
CCCCCCNC(=O)Oc1ccc(/C(=C(/C)c2ccc(OC)cc2)c2ccc(OCCN3CCCCCC3)cc2)cc1	47.8%	2.71% (active)	-34.9% (active)	6.27% (active)	-8.34% (active)	60.3%	-41.3% (active)	-59% (active)	9.09% (active)	-63.5% (active)
Cc1ccccc1Nc1nc(SC(C)C)nc(-c2ccccc2)c1C#N	76.6%	46.3%	66.3%	67.9%	28.1%	57%	23.8%	28.1%	107%	77.2%
